In PubChem BioAssay AID1508625 (Wald Lab, School of Medicine, Case Western Reserve …, 2021):

Assay: small molecules boosting NK-mediated OVCAR3 lysis – imaging, primary NK cells, calcein-AM imaging, primary screen (AID 1508625);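 note: compound given to NK cells 16 h before adding targets at 1.5 to 1 ratio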;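 for z-score: more negative robust z means stronger NK killing of tumor cells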
Conditions: OVCAR3 lysis by primary NK cells, at 5 µM; z-score: measured here: robust Z-score, single-point normalisation

## COc1ccc(OC)c(NC(=O)c2cc3cccc(OC)c3oc2=O)c1
  corrected activity, negative = more killing: -3.03%
  z-score: -1.31

## COc1ccccc1OCc1cccc([N+](=O)[O-])c1
  corrected activity, negative = more killing: -5.65%
  z-score: -3.15

## COc1cc(OC)c(OC)cc1CN1CCN(C(=O)c2ccncc2)CC1
  corrected activity, negative = more killing: -2.22%
  z-score: -0.992

## S=C1CSc2ccccc2N1
  corrected activity, negative = more killing: -1.4%
  z-score: -0.377

## O=C1C2CC=C(Cl)CC2C(=O)N1CC1OCCc2ccccc21 (centres undefined)
  corrected activity, negative = more killing: -3.37%
  z-score: -1.29

## O=C1OC(c2cccc(Cl)c2)=NC1=Cc1ccc(Br)o1
  corrected activity, negative = more killing: -4.19%
  z-score: -1.78

## Cc1ccc(OCC(=O)Nc2ccc(N3CCOCC3)c(Cl)c2)cc1
  corrected activity, negative = more killing: -5.7%
  z-score: -1.77

## Cc1ccc2c(C)nc(SCc3ccc(Cl)cc3)nc2c1
  corrected activity, negative = more killing: -2.17%
  z-score: -0.674

## O=C1C(=Cc2ccccc2)SC(=S)N1C1CCS(=O)(=O)C1 (centres undefined)
  corrected activity, negative = more killing: -2.25%
  z-score: -0.887

## Cc1sc2c(c1C)c(=O)n(CCc1ccccc1)c(=O)n2Cc1cccc([N+](=O)[O-])c1
  corrected activity, negative = more killing: -2.58%
  z-score: -0.733

## COc1ccc([N+](=O)[O-])cc1N=Cc1ccc(N(C)C)cc1
  corrected activity, negative = more killing: -10%
  z-score: -2.12

## Cc1ccc(C(=O)COC(=O)c2ccc(N3C(=O)C4CCC(C)CC4C3=O)cc2)cc1[N+](=O)[O-] (centres undefined)
  corrected activity, negative = more killing: -2.55%
  z-score: -1.37

## COc1ccc(N2C3=C(C(=O)CC(C)(C)C3)C(c3cccc(F)c3)C3=C2CC(C)(C)CC3=O)c(OC)c1
  corrected activity, negative = more killing: -1.83%
  z-score: -0.581

## COc1ccc(OC)c(C2Nc3ccccc3NC3=C2C(=O)CC(C)(C)C3)c1 (centres undefined)
  corrected activity, negative = more killing: -5.96%
  z-score: -1.85

## Cc1ccc(NC(=O)c2cc(S(=O)(=O)NCCc3ccccc3)ccc2F)cc1F
  corrected activity, negative = more killing: -5%
  z-score: -1.35

## CN(C)c1ccc(C=CC=C2SC(=S)N(Cc3ccccc3)C2=O)cc1
  corrected activity, negative = more killing: -3.62%
  z-score: -1.88

## COc1cc(C(=S)N2CCCCC2)ccc1OC(=O)c1ccc(C)cc1
  corrected activity, negative = more killing: -4.49%
  z-score: -1.39

## COc1ccc(-n2c(=S)[nH]c3cc(C(=O)Nc4cc(C(N)=O)ccc4OC)ccc3c2=O)c(OC)c1
  corrected activity, negative = more killing: -3.49%
  z-score: -1.11

## CC1=C(C)CC(C(=O)Nc2ccc(S(=O)(=O)N3CCOCC3)cc2)C(C(=O)O)C1 (centres undefined)
  corrected activity, negative = more killing: -10.2%
  z-score: -3.17

## O=C(NN=Cc1ccccc1Cl)C(=O)Nc1cccc(C(F)(F)F)c1
  corrected activity, negative = more killing: -2.13%
  z-score: -0.904

## CCOc1ccc(Br)cc1S(=O)(=O)N1CCN(c2ccc(C)cc2C)CC1
  corrected activity, negative = more killing: -1.21%
  z-score: -0.676

## CCOc1ccc(C2C(=C(O)c3ccccc3)C(=O)C(=O)N2CCO)cc1 (centres undefined)
  corrected activity, negative = more killing: -2.61%
  z-score: -0.996

## O=C(CCCn1c(=S)[nH]c2cc3c(cc2c1=O)OCO3)NCCCN1CCOCC1
  corrected activity, negative = more killing: -7.74%
  z-score: -2.05

## CC(=O)Nc1ccc(N=Cc2ccc(C)cc2)cc1
  corrected activity, negative = more killing: -3.8%
  z-score: -0.8

## Cc1ccc(-n2cnc3cc(C(=O)NC4CCCC4)ccc32)cc1Cl
  corrected activity, negative = more killing: -3.42%
  z-score: -0.921

## CC(C)C(CC(=O)O)NS(=O)(=O)c1ccc(F)cc1 (centres undefined)
  corrected activity, negative = more killing: -3.43%
  z-score: -0.924

## COC(=O)c1ccc(COC(=O)c2ccncc2)cc1
  corrected activity, negative = more killing: -0.707%
  z-score: -0.393

## COc1ccccc1N1CCN(C(=O)c2ccc(Cn3c(=S)[nH]c4cc5c(cc4c3=O)OCO5)cc2)CC1
  corrected activity, negative = more killing: -5.34%
  z-score: -1.42

## Cc1ccc(-n2cnc3cc(C(=O)NCC4CCCO4)ccc32)cc1Cl (centres undefined)
  corrected activity, negative = more killing: -0.997%
  z-score: -0.269

## COc1cccc(CCNc2ccc(N3C(=O)C4CCC(C)CC4C3=O)cc2[N+](=O)[O-])c1 (centres undefined)
  corrected activity, negative = more killing: -3.2%
  z-score: -1.17

## Clc1cccc(N2CCN(Cc3cn4c(-c5cccc(Br)c5)nnc4s3)CC2)c1
  corrected activity, negative = more killing: -6.72%
  z-score: -1.91

## CCOC(=O)C1CCN(c2ccc([N+](=O)[O-])cc2S(=O)(=O)N2CCOCC2)CC1
  corrected activity, negative = more killing: -3.03%
  z-score: -0.939

## O=C(NN=C1CCCCC1)C(=O)Nc1ccc(Cl)cc1
  corrected activity, negative = more killing: -4.69%
  z-score: -1.99

## CCCCOc1ccc(CN2CCN3CCCC3C2C)cc1 (centres undefined)
  corrected activity, negative = more killing: -3.8%
  z-score: -1.66

## COc1ccccc1OCCCCCCN1CCOCC1
  corrected activity, negative = more killing: -4.44%
  z-score: -1.82

## Cc1ccc(C(=O)N2C(=O)C(c3ccccc3)Oc3ccccc32)cc1 (centres undefined)
  corrected activity, negative = more killing: -10.8%
  z-score: -3.35

## O=[N+]([O-])c1cccc(CN2CCN3CCCC3C2C2CCCCC2)c1 (centres undefined)
  corrected activity, negative = more killing: 0.41%
  z-score: 0.179

## Cc1cc2nc3sc(=Cc4ccc(Cl)cc4Cl)c(=O)n3c2cc1C
  corrected activity, negative = more killing: -1.46%
  z-score: -0.755

## O=c1nc(C=Cc2ccc(Br)cc2)cc(C(F)(F)F)[nH]1
  corrected activity, negative = more killing: 0.858%
  z-score: 0.256

## O=C(c1ccc(COCC(F)(F)F)o1)N1CCCCCC1
  corrected activity, negative = more killing: -2.9%
  z-score: -1.19

## O=C(CNC(=O)OCc1ccccc1)Oc1cc2oc(=O)c3c(c2cc1Cl)CCC3
  corrected activity, negative = more killing: -2.23%
  z-score: -0.829

## Cc1cc(NC(=O)CSc2nc3ccc(Br)cc3c3nc4ccccc4n23)no1
  corrected activity, negative = more killing: -5.14%
  z-score: -1.36

## COC(=O)c1sc(N2C(=O)C(=O)C(=C(O)c3ccc(Cl)cc3)C2c2ccc(C)cc2)nc1C (centres undefined)
  corrected activity, negative = more killing: -3.82%
  z-score: -1.66

## COc1ccc(-c2ccc3c(N)c(C(=O)Nc4ccc(C(C)=O)cc4)sc3n2)cc1
  corrected activity, negative = more killing: -4.48%
  z-score: -1.34

## COC(=O)c1cc(OC)c(OC)cc1NC(=O)c1cc(Cl)ccc1Cl
  corrected activity, negative = more killing: -1.51%
  z-score: -0.842

## O=C(CCn1c(=O)c2sccc2n(Cc2cc(=O)n3ccccc3n2)c1=O)NCc1ccc2c(c1)OCO2
  corrected activity, negative = more killing: -7.55%
  z-score: -2.14

## O=c1c2cc3c(cc2nc(SCc2cccc(F)c2)n1Cc1ccco1)OCO3
  corrected activity, negative = more killing: -3.76%
  z-score: -0.995
